In this assay the target is Voltage-dependent N-type calcium channel subunit alpha-1B (Homo sapiens) (UniProt Q00975). The experiment in a line: disruptors of CaV2.2 binding to Mint1 – biochemical, HTRF (AID 2073). The settings on record: HTRF protein-protein interaction, Mint1-CaV2.2, at 20 µM, stronger effect = higher value. (In general: Time-resolved FRET reads energy transfer from a long-lived donor to a nearby acceptor.)

Where [1] appears, read: measured here: average of repeat tests.

Molecules are shown by their SMILES. In all, about 290,000 compounds went through this assay and about 570 (0.2%) were called active. Another 1% or so got no clear call; they are omitted. Rule as the data show it: active = inhibition mostly above about 51% (no sharp cut-off); inconclusive = no clear call, values can overlap the other calls; inactive = mostly below about 53%. Shown is part of a subset that was picked to be rich in actives.

Chain of Voltage-dependent N-type calcium channel subunit alpha-1B (Homo sapiens) (Q00975 whole entry, looked up): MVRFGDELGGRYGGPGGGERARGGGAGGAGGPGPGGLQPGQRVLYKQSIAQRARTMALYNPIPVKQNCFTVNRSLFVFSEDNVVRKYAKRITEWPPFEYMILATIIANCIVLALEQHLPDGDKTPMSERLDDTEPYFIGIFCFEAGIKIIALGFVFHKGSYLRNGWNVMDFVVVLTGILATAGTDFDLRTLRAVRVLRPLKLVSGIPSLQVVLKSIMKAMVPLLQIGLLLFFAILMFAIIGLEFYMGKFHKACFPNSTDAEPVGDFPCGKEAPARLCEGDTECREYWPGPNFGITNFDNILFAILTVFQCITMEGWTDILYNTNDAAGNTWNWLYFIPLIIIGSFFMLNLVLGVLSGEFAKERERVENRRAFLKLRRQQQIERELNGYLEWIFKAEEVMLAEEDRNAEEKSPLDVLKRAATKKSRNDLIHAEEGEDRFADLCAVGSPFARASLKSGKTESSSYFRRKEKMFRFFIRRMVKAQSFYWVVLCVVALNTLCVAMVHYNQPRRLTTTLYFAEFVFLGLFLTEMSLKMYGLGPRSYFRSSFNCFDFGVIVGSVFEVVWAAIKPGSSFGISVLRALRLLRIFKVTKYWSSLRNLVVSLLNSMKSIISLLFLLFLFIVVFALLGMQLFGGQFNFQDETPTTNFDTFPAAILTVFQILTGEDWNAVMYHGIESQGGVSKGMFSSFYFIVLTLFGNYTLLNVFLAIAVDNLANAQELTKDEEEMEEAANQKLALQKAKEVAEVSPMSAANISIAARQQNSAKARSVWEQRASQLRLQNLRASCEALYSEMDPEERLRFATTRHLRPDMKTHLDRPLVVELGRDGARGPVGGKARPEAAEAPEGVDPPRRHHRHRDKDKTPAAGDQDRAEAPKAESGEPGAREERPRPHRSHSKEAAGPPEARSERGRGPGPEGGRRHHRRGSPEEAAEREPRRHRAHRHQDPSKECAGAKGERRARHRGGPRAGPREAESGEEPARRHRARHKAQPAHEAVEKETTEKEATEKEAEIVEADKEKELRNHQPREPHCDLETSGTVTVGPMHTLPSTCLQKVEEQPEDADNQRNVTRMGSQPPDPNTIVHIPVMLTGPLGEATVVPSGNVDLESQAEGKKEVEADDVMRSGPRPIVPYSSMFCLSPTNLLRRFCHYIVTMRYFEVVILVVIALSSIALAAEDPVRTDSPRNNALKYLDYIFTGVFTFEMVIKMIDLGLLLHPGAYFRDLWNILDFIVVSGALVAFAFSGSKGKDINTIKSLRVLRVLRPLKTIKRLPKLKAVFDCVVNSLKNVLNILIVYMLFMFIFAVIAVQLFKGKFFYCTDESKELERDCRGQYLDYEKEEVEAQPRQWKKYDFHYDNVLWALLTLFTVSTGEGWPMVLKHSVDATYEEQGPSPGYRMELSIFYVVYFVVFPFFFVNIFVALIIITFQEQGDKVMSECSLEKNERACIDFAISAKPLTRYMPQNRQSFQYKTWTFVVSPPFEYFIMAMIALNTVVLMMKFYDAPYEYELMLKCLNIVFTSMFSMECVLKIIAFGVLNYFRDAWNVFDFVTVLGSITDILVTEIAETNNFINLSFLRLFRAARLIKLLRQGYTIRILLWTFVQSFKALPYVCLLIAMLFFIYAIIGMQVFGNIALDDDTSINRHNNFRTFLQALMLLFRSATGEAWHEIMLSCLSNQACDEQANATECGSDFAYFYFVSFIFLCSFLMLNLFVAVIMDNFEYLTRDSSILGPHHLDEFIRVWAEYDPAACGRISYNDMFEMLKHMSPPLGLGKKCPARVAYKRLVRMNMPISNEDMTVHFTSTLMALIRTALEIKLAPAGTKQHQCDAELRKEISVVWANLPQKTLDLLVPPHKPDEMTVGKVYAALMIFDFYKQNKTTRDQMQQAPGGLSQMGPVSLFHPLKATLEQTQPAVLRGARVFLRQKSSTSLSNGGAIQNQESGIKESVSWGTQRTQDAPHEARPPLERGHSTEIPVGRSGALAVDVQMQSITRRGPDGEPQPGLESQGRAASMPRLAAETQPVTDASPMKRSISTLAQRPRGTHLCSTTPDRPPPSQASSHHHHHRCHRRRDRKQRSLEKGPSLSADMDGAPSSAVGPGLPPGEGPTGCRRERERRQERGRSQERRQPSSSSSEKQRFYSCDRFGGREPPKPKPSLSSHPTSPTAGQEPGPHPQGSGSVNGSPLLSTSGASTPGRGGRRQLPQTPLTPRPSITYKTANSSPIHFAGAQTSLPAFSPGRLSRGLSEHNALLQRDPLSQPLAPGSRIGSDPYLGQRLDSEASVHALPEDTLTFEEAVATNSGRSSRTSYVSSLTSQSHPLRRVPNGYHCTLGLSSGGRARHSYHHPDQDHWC

Consider `C=CCN1C(=O)N/C(=C/c2ccc(N3CCOCC3)o2)C1=O`, for which the inhibition is 55.4% (inactive). The inhibition under setting [1] turned out to be 7.9%.
On to `Cc1ccc(NC(=O)c2cc(-c3ccc(C)c(C)c3O)n[nH]2)cc1C`, for which the inhibition is 12.1% (inactive).
The same measure, in the same setting: the value for `Cc1cccc(NC(=O)CCN2C(=O)C3C4C=CC(C4)C3C2=O)n1` (centres undefined) was 22% (inactive).
As for `CS(=O)(=O)N(CC(=O)N1CCCC1)Cc1ccc(Cl)c(Cl)c1`, the inhibition is 9.7% (inactive).
Same read-out and setting: the figure for `CCc1nn2c(=O)cc(COc3ccc(/C=C4\C(=N)N5N=C(C)SC5=NC4=O)cc3)nc2s1` is 60% (active).
For `CCCn1c(O)c(C=Nc2ccccc2)sc1=S`, the inhibition was 35.6% (inactive).
As to `COc1cccc2[nH]c3ccccc3c(=O)c12`, the inhibition is 30.8% (inactive).
On the same count and under the same terms, the value for `CC1=NN(C(N)=S)C(=O)C1N=Nc1c(Cl)cc([N+](=O)[O-])cc1Cl` (centres undefined) was -6.1% (inactive); that for `CC(=O)CN1C(=O)NC(c2ccccc2)(c2ccccc2)C1=O` was 12.2% (inactive); that for `CCOC(=O)C1CCN(C(=O)Nc2ccc3nc(-c4ccco4)c(-c4ccco4)nc3c2)CC1` was 83.1% (active).
`Cc1ccc(NC(=O)Cn2nnc(C(=O)NCc3ccc4c(c3)OCO4)c2N)cc1`: the inhibition is 9.7% (inactive).
On the same count and under the same terms, the value for `CCCN1C2=NCCN2c2ccccc21` was 2.5% (inactive); that for `O=C(NCc1ccc(F)cc1)C1CCCN1C(=O)Nc1cccc(F)c1` (centres undefined) was 8.7% (inactive).
As for `CCCNC(=O)OC[C@H]1O[C@H](CCO/N=C/c2ccc(C(=O)N3[C@H](c4ccc(C)cc4)[C@@H](C)CC[C@H]3C(=O)OC)cc2)C=C[C@@H]1Oc1ccc(OC)cc1`, the inhibition was 6.9% (inactive).
On the same count and under the same terms, the figure for `CCN(CC)CCN(C(=O)c1ccc2c(c1)OCCO2)c1nc2ccc(C)cc2s1` is -5.5% (inactive); for `O=C(O)C1CCC(N2C(=O)c3c(Cl)c(Cl)c(Cl)c(Cl)c3C2=O)CC1` (centres undefined) it is 81.3% (active); for `Cc1cc2oc(=O)cc(CN3CCCCC3C)c2cc1C` (centres undefined) it is 2.6% (inactive).
The same measure, in the same setting: the value for `CCOc1ccc(N2C(=O)CN(C)C2=S)cc1` was -2% (inactive); that for `CC1CN(C(=O)CCCN2C(=O)c3ccccc3C2=O)CC(C)O1` (centres undefined) was -7.3% (inactive); that for `CCOC(=O)C1(Cc2ccccc2C)CCCN(C(=O)c2ccoc2)C1` (centres undefined) was 14.3% (inactive).
As for `COc1cccc(-c2nc(NCc3cccnc3)c3ccccc3n2)c1O`, the inhibition was 14.2% (inactive).
On the same count and under the same terms, the figure for `CCC1Oc2ccc(C)cc2N(CC(=O)N(Cc2ccncc2)Cc2ccco2)C1=O` (centres undefined) is 10.2% (inactive); for `CSCCC(NC(=O)OC(C)(C)C)C(=O)NC(C(=O)NC(CC(C)C)C(N)=O)C(C)C` (centres undefined) it is 15.6% (inactive); for `COc1cc(OC)cc(-c2nnc(Nc3nc4c(F)cccc4s3)o2)c1` it is 56.7% (active).
On the same count and under the same terms, the value for `COc1ccc(C2C(Oc3ccccc3)C(=O)N2c2cc(C)ccc2C)cc1OC` (centres undefined) was -3.8% (inactive); that for `O=[N+]([O-])c1ccc(O)c(C=Nc2cccc3ccccc23)c1` was -35.1% (inactive).
Still for that read-out and setting: the figure for `NC(=O)c1ccc2nc(-c3ccccc3)c(-c3ccccc3)nc2c1` is 4.7% (inactive); for `CC(=O)N1CCN(C(=O)c2ccc3c(c2)OCCO3)CC1` it is 16.6% (inactive); for `CNc1ccc(Br)cc(C(=O)/C=C/c2cccc(Cl)c2Cl)c1=O` it is 41.9% (inactive).
On to `N/C(Cc1cccc2ccccc12)=N\OC(=O)c1ccc(Br)o1`, for which the inhibition was 56.5% (active).
Still for that read-out and setting: the figure for `CCCCNc1nc2ccccc2nc1Cl` is 4.6% (inactive); for `CS(=O)(=O)NCCSCc1c(Cl)cccc1Cl` it is 28.1% (inactive).
On the same count and under the same terms, the value for `CCCNC(=O)Cn1sc2nc(C)cc(C)c2c1=O` was 88.4% (active).
Consider `COc1ccc(N2C(=O)N(Cc3ccc(C)cc3)c3ccccc3S2(=O)=O)cc1`, for which the inhibition is 5.3% (inactive).
Regarding `COc1ccc(S(=O)(=O)N2c3cc(C)ccc3OCC2C(C)(C)C)cc1` (centres undefined), the inhibition was -0.4% (inactive).
The same measure, in the same setting: the value for `CN(C(=S)Nc1ccc(Oc2ccccc2)cc1)c1ccc(O)cc1` was 11% (inactive); that for `c1coc(CN=C2NC(=NCc3ccco3)c3ccccc32)c1` was 18.7% (inactive); that for `O=C(Nc1ccc(Cl)cc1)Nc1nnc(-c2ccncc2)s1` was 14.4% (inactive).
Still for that read-out and setting: the value for `CCCCc1c(C)c(C#N)c2[nH]c3ccccc3n2c1=O` was 16.9% (inactive); that for `O=C1C(Cl)=C(NC(=O)c2ccccc2)C(=O)C(Cl)=C1NC(=O)c1ccccc1` was 81.8% (active); that for `CN(Cc1c(C(=O)N2CCCCCCC2)nc2ccc(Cl)cn12)C1CCOC1` (centres undefined) was -10% (inactive).
On the same count and under the same terms, the value for `O=Cc1cnc(N2CCOCC2)nc1` was 6.2% (inactive); that for `Cc1ccc(-n2ncc3c2CCCC3NC(=O)CCc2c(C)noc2C)cc1C` (centres undefined) was 16.6% (inactive); that for `Cc1c(NC(=O)C2(C)CCCCC2)c(=O)n(-c2ccccc2)n1C` was -0.1% (inactive).
In the case of `COc1ccc(C2N(C(=O)c3ccccc3)CCN2C(=O)c2ccc(C)cc2)cc1` (centres undefined), the inhibition is -6.5% (inactive).
As to `O=C(NC1CCC(O)CC1)c1cc(-c2ccco2)nc2ccccc12` (centres undefined), the inhibition is 51.2% (active). For the same molecule, under setting [1], the inhibition turned out to be 50.3%.
`O=C(COC(=O)c1ccc(O)cc1)Nc1cccc(S(=O)(=O)NC2=NCCCCC2)c1`: the inhibition was -9.8% (inactive).
As to `CCCC(=O)N(Cc1cc(=O)[nH]c2ccccc12)c1ccc(C)cc1`, the inhibition is 14.9% (inactive).
The same measure, in the same setting: the figure for `OCC1(CCCc2ccccc2)CCN(Cc2ccc(F)cc2)CC1` is -2.6% (inactive).
Same read-out and setting: the value for `Cc1ccc(C(=O)N(CC(=O)NC2CCCC2)c2ccc3c(c2)OCCO3)s1` was -11% (inactive); that for `Cc1ccc(/C(C#N)=C\c2ccc(N3CCOCC3)o2)cc1` was 43.4% (inactive); that for `Cc1nn(CC(=O)N2CCC(N3CCCCC3)CC2)c(=O)c2c1sc1ccccc12` was 16.1% (inactive).
On the same count and under the same terms, the value for `O=C(NCCN1CCOCC1)/C(=C\c1ccccc1Cl)NC(=O)c1ccccc1` was 9.8% (inactive); that for `CC1CC(C)CN(C(=O)c2ccc3c(c2NCCO)C(=O)c2ccccc2C3=O)C1` (centres undefined) was 59% (active).
With `FC(F)(F)c1ccccc1Nc1nccs1`, the inhibition was -8.5% (inactive).
Take `CC1CCN(C(=O)c2ccc3c(c2NCCO)C(=O)c2ccccc2C3=O)CC1`: the inhibition is -7.6% (inactive).
Consider `Nc1ccc2nc(-c3cc(Cl)c(N)c(Cl)c3)[nH]c2c1`, for which the inhibition is 39.9% (inactive).
Take `Nc1cc(Cl)ccc1C(=O)OCC(=O)N1CCOCC1`: the inhibition was 7.5% (inactive).
On the same count and under the same terms, the figure for `COc1cccc2nc3cc(C)c(C)cc3nc12` is 23.4% (inactive).
Same read-out and setting: the value for `O=C1CCC/C(=N/NC(=O)c2sc3ccccc3c2Cl)C1` was 8.3% (inactive); that for `O=C(CN1CCOCC1)Nc1cccc(S(=O)(=O)N2CCCCCC2)c1` was -5.9% (inactive); that for `COc1ccc(-n2c(C)c(C(=O)O)c3cc(OC)c4ccccc4c32)cc1` was 13.1% (inactive).
Take `O=C(CSc1nnc(-c2ccccc2)o1)NC1CCS(=O)(=O)C1` (centres undefined): the inhibition is -2.1% (inactive).
In the case of `COC(=O)N/N=C/c1cc(N=Nc2ccccc2)ccc1O`, the inhibition was 23.6% (inactive).
Same read-out and setting: the value for `COc1ccc2c(Cl)c(C(=O)N/N=C3\CCCC(=O)C3)sc2c1` was 50.9% (active); that for `COc1ccc(N2C(=O)C(Cl)=C(N3CCCC3)C2=O)cc1` was 19.5% (inactive); that for `Fc1cccc(Cl)c1CSc1nnc2ccccn12` was 4% (inactive).
The same measure, in the same setting: the value for `CCn1cc(C(=O)O)c(=O)c2cc(F)c(N/N=C/c3ccccc3)cc21` was 6.4% (inactive); that for `O=C(N/N=C1\CCCc2ccccc21)c1cccc(Br)c1` was -12.7% (inactive).
The same measure, in the same setting: the figure for `N#Cc1c(N)sc2c1CCN(CCc1ccccc1)C2` is 3.3% (inactive); for `O=C(NCc1ccc(Cl)cc1)c1nccnc1CO` it is 11.8% (inactive); for `Cc1ccc(NC(=O)CN2C(=O)S/C(=C\c3ccc(-c4cccc(C(=O)O)c4C)o3)C2=O)cc1` it is 7.6% (inactive).
As for `NCCOc1ccc(C2CCCCC2)cc1`, the inhibition was -11.4% (inactive).
Same read-out and setting: the figure for `O=C1NC(=S)S/C1=C/c1ccc(N2CCOCC2)o1` is 32.5% (inactive); for `CC(/C=N/NC(=O)c1cc(-c2ccc3ccccc3c2)n[nH]1)=C\c1ccco1` it is 73.3% (active); for `O=C(N/N=C/c1sc(N2CCOCC2)nc1-c1ccccc1)c1cccc(S(=O)(=O)N2CCOCC2)c1` it is 21.2% (inactive).
Same read-out and setting: the value for `O=C(COC(=O)/C=C/c1ccc(F)cc1)NCc1ccco1` was 8.8% (inactive).
The same measure, in the same setting: the value for `O=C(CSc1nc2ccccc2c(=O)[nH]1)Nc1ccccc1O` was -8.6% (inactive); that for `O=C1NN(c2cccc(Br)c2)C(=O)/C1=C/c1ccc(-c2cc([N+](=O)[O-])ccc2O)o1` was 61.4% (active); that for `Nc1c(Cl)ncnc1N/N=C/c1ccncc1` was -9.8% (inactive).
In the case of `COC(=O)c1ccccc1NC(=O)COc1ccc(S(=O)(=O)N2CCCC2)cc1C`, the inhibition was 6.4% (inactive).
Turning to `CCn1cc(-c2ccnc3cc(C(=O)O)nn23)c(C)n1`, the inhibition is 39.6% (inactive).
On the same count and under the same terms, the figure for `CP(=O)(COC(=O)c1ccccc1)COC(=O)c1ccccc1` is -9.7% (inactive); for `Clc1ccc(-n2nnnc2SCc2cn3ccccc3n2)cc1` it is -7.5% (inactive).
Same read-out and setting: the figure for `CCOc1ccccc1C(=O)NC(C(=O)Nc1cccnc1)C(C)C` (centres undefined) is 3.3% (inactive).
As to `COCCOC(=O)c1c(C)n(C)c2ccc(OC(=O)c3ccccc3F)cc12`, the inhibition was -3.1% (inactive).
Still for that read-out and setting: the value for `Oc1ccc(N=Nc2c(O)ccc3ccccc23)cc1` was -2.8% (inactive).
Still for that read-out and setting: the value for `COc1ccc(/C=C2/SC(=O)N(CCC(=O)Nc3ccc(S(=O)(=O)Nc4nccs4)cc3)C2=O)cc1` was 53% (active); that for `Cc1cc2nc3c(=O)n(Cc4ccccc4)c(=O)[nH]c3nc2cc1N` was 55.1% (active); that for `O=C1NC(=Nc2ccccc2)/C(=C/c2ccco2)S1` was 24.1% (inactive).
The same measure, in the same setting: the value for `Cc1ccsc1/C=N/NC(=O)CO` was 7.8% (inactive); that for `Nc1nc(N2CCN(c3ccccc3)CC2)n[nH]1` was -13.2% (inactive); that for `COc1ccc(N2C(=O)N(Cc3cccc(F)c3)c3ccccc3S2(=O)=O)cc1` was 55.6% (active).
For `CCC(C(=O)NC1CC1)n1nc(C)c2c(C)n(-c3ccc(C)cc3)nc2c1=O` (centres undefined), the inhibition is 9.6% (inactive).
On the same count and under the same terms, the figure for `Cc1ccc(NC(=O)Nc2nnc(-c3ccncc3)s2)cc1C` is 76.4% (active); for `O=C(c1ccc2nc(-c3ccco3)c(-c3ccco3)nc2c1)N1CCN(c2ccccc2)CC1` it is 47.9% (inactive); for `Cc1nc(C)c(C(=O)Nc2ncc([N+](=O)[O-])s2)o1` it is 33.7% (inactive).

For orientation: inhibition means the drop in the measured response relative to a control, in per cent.

The record behind these values is PubChem BioAssay AID2073 (Sanford-Burnham Center for Chemical Genomics, 2009).
